Reference: PubChem BioAssay AID1159580 (chemical genetic matrix, 2015)
Hit rate of the full screen: of about 5,500 compounds, about 2,000 (36%) were called active. Another 18% or so got no clear call; they are omitted. Rule as the data show it: active = normalized growth mostly below about 0.91 (no sharp cut-off); inconclusive = no clear call, values can overlap the other calls; inactive = mostly above about 0.92. The list shows a part of the results.

Experiment: chemical genetic growth profiling, strain panel (AID 1159580);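 also: tested at 20 µM; growth read once vehicle control cultures reached saturation at 30 °C; 1 = growth at the plate median or of vehicle wells; lower values mean less growth of the strain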
Details: S. cerevisiae deletion strains, growth OD

Measured: normalized growth

NC(=O)C(=O)O
inactive: locus YAL013W, strain DEP1, stronger effect = lower value 1.01 | locus YAL040C, strain CLN3, stronger effect = lower value 1 | locus YCL061C, strain MRC1 (second series), stronger effect = lower value 1 | locus YDR150W, strain NUM1, stronger effect = lower value 1 | locus YDR363W, strain ESC2, stronger effect = lower value 1.02 | locus YER002W, strain NOP16, stronger effect = lower value 0.999 | locus YGR078C, strain PAC10, stronger effect = lower value 0.994 | locus YMR307W, strain GAS1, stronger effect = lower value 1 | locus YNL175C, strain NOP13, stronger effect = lower value 1.01 | locus YNL197C, strain WHI3, stronger effect = lower value 1 | locus YNL224C, strain SQS1, stronger effect = lower value 1.01 | locus YOR083W, strain WHI5 (second series), stronger effect = lower value 1.02 | locus YPL055C, strain LGE1, stronger effect = lower value 1.01 | locus YPL241C, strain CIN2, stronger effect = lower value 0.997
